Data reported in ChEMBL document CHEMBL3988442, “University of Dundee, Small-Polar-MMV Screening Library” (2021).
For some assays here: Results with a measured potency or affinity are listed apart.

Legend:
Set-up in all cases: scale not given: direction of the effect not stated beside the values
[1] = biological target: Protein translocase subunit SecA (Escherichia coli (strain K12)) (UniProt P10408); test: Assay to Identify E. coli SecA ATPase Inhibitors; type: functional; conditions: 30 µM
[2] = biological target: T1, Ubiquitin-activating enzyme e1, putative (Leishmania donovani (strain BPK282A1)) (UniProt E9BSI1); test: Leishmania donovani Ubiquitin Activating Enzyme (LdE1); type: functional; conditions: 30 µM
T1 sequence (whole entry): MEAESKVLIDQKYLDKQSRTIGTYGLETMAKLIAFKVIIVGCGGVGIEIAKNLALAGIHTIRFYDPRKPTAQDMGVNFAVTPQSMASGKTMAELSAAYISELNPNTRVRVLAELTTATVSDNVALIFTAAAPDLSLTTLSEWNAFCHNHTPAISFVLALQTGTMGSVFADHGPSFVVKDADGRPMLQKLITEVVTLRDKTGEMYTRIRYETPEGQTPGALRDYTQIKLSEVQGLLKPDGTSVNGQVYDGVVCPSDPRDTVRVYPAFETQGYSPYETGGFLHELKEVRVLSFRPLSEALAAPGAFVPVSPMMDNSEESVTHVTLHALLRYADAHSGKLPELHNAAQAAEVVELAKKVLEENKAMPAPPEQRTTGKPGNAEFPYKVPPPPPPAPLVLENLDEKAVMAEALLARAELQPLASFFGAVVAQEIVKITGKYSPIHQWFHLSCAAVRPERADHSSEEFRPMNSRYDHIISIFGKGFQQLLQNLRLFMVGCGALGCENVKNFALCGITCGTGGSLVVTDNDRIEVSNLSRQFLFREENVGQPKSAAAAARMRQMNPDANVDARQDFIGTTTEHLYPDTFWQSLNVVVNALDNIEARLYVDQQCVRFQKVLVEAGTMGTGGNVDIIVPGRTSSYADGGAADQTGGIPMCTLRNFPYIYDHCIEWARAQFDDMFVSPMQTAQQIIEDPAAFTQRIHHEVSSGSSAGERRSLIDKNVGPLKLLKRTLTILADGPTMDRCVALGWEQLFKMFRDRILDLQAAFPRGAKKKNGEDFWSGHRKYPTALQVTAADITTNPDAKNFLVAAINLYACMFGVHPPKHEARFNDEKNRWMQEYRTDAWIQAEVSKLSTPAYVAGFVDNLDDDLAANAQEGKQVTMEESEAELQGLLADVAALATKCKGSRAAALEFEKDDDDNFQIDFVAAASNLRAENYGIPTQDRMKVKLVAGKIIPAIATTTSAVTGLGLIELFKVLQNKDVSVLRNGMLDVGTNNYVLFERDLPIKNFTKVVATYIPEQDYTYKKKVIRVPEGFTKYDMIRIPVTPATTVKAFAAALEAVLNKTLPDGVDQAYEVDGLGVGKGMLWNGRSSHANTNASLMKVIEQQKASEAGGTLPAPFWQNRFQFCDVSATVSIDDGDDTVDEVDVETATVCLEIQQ

[3] = biological target: AMP-activated protein kinase, AMPK (Homo sapiens) (UniProt P54646+O43741+P54619+Q9UGJ0+Q9Y478+Q13131+Q9UGI9); test: AMP-dependent Kinase enzyme assay. An in vitro enzyme assay that detects ADP turnover that is directly proportional to AMPK activity. This uses naive AMPK that is activated during the assay with MK-8722; type: functional; conditions: 30 µM
[4] = biological target: Sialic acid-binding Ig-like lectin 9 (Homo sapiens) (UniProt Q9Y336); test: Hs-Siglec9 ALPHAscreen SOP 20170721; conditions: 10 µM
[5] = tested on: Trypanosoma cruzi; test: Trypanosoma cruzi phosphomannomutase and mannose-1-phosphate guanylyltransferase assay; type: functional; conditions: 10 µM
[6] = biological target: T2, Arginase-2, mitochondrial (Homo sapiens) (UniProt P78540); test: in vitro enzyme assay to detect the production of urea directly proportional to the activity of Arginase II; type: functional; conditions: 33.3 µM; further: in the data most compounds retested in dose-response had high values
T2 sequence (whole entry): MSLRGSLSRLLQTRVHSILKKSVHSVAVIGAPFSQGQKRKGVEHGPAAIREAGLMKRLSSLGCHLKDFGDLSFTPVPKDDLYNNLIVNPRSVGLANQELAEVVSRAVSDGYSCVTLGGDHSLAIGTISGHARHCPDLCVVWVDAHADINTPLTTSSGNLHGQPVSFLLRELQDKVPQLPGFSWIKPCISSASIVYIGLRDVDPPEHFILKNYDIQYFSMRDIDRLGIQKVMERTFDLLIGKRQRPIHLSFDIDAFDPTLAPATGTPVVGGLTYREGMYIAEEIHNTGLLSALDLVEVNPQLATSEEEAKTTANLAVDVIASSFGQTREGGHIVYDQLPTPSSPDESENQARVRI

[7] = biological target: T3, Proteasome subunit beta (Trypanosoma cruzi) (UniProt O96673); test: Trypanosoma cruzi proteasome chymotrypsin-like activity (TcProtChymo) assay.; further: in the data most compounds retested in dose-response had high values; type: functional; conditions: 9.37 µM
T3 sequence (whole entry): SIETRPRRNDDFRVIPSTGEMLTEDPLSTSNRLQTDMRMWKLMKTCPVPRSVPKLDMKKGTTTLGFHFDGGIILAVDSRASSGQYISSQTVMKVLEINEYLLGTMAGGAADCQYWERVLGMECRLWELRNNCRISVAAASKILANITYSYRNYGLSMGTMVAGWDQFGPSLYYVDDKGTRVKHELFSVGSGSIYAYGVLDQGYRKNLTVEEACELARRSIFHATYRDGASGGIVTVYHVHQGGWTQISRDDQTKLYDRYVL

[8] = species on record: Homo sapiens; test: To identify inhibition of the IFN signalling (Jak-Stat) pathway via expression of an eGFP reporter gene under the control of an IFN-stimulated response element (ISRE) containing MxA promoter.; type: functional; conditions: 30 µM
[9] = biological target: T4, Tyrosyl-tRNA synthetase, putative (Trypanosoma cruzi (strain CL Brener)) (UniProt Q4DSP6); test: Trypanosoma cruzi tyrosyl tRNA synthetase (TcYRS) _High Tyrosine SOP; type: functional; conditions: 30 µM; further: in the data most compounds retested in dose-response had high values
T4 sequence (whole entry): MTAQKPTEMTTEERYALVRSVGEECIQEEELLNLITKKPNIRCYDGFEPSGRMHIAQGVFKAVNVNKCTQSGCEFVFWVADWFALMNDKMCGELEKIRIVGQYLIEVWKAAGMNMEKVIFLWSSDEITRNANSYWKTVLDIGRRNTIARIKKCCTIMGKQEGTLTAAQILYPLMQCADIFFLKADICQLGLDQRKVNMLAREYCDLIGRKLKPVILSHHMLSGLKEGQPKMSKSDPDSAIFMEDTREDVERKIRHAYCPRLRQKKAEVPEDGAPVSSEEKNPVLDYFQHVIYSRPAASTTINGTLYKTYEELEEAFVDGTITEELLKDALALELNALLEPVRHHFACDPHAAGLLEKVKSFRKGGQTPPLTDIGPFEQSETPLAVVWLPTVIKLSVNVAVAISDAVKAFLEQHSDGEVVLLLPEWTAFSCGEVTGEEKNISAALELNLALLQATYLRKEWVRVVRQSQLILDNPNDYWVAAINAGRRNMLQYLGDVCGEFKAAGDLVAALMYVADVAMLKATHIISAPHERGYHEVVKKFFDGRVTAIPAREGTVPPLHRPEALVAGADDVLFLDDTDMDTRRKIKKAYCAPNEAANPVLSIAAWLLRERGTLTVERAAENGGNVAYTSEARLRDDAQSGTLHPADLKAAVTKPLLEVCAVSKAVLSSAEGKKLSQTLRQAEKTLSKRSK

[10] = biological target: T4, Tyrosyl-tRNA synthetase, putative (Trypanosoma cruzi (strain CL Brener)); test: Trypanosoma cruzi tyrosyl tRNA synthetase (TcYRS) SOP; type: functional; conditions: 30 µM
[11] = biological target: Chromo domain-containing protein 1 (Saccharomyces cerevisiae (strain ATCC 204508 / S288c) (Baker's yeast)) (UniProt P32657); test: ScCHD-1 Enzyme Inhibition Assay; type: functional; conditions: 30 µM; further: in the data most compounds retested in dose-response had high values
Chromo domain-containing protein 1 (Saccharomyces cerevisiae (strain ATCC 204508 / S288c) (Baker's yeast)), sequence (P32657 whole entry, the tested form may be a part): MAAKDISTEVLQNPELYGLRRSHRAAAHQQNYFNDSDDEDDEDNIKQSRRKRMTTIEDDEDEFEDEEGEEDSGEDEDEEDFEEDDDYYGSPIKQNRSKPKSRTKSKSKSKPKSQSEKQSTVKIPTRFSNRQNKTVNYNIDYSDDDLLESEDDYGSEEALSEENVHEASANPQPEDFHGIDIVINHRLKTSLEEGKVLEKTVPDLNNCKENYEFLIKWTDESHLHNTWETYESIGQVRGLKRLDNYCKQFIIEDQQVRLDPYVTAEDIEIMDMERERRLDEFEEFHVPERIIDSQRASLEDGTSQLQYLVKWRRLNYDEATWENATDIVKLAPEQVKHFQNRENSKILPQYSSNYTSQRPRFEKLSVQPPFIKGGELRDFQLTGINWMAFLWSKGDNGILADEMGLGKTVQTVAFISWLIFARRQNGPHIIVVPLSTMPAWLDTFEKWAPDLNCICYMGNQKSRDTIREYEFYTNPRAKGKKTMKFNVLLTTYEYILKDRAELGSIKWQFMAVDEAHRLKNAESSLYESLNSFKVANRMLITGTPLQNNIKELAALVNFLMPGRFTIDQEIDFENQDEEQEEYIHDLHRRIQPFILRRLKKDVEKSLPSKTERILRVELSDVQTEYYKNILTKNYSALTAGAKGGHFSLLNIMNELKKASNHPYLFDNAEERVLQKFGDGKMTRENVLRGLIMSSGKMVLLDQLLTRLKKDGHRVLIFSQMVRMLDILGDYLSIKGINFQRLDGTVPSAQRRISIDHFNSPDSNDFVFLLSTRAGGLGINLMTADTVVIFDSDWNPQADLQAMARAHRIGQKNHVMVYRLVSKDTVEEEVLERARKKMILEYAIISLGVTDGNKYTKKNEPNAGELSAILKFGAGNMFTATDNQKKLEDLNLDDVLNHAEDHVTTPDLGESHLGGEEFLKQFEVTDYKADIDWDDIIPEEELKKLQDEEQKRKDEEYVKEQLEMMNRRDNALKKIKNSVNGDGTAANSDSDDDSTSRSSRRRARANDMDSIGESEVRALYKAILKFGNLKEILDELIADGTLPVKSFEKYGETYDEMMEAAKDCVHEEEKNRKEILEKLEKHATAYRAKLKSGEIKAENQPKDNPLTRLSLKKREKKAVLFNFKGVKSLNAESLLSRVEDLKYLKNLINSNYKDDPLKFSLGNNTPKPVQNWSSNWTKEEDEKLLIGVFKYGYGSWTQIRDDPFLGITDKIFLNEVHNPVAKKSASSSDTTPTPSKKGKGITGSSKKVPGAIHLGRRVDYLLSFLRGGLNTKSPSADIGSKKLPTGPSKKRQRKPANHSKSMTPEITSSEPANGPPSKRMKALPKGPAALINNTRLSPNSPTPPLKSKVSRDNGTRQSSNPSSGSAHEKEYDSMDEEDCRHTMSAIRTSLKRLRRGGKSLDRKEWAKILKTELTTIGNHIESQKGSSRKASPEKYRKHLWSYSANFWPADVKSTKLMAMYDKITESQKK

Sialic acid-binding Ig-like lectin 9 (Homo sapiens), sequence (Q9Y336 whole entry): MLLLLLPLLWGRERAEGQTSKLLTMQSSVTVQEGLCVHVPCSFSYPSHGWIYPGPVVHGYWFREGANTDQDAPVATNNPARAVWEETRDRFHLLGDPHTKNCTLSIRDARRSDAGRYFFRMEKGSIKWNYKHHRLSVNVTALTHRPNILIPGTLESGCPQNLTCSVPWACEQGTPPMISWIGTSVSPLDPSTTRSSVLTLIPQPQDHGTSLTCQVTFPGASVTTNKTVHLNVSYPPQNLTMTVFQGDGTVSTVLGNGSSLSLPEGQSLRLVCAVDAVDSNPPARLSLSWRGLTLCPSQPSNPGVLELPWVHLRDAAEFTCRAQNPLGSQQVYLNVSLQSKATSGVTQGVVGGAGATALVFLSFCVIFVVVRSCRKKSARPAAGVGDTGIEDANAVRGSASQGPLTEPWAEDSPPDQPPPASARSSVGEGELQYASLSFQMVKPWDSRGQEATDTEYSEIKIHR
Protein translocase subunit SecA (Escherichia coli (strain K12)), sequence (P10408 whole entry): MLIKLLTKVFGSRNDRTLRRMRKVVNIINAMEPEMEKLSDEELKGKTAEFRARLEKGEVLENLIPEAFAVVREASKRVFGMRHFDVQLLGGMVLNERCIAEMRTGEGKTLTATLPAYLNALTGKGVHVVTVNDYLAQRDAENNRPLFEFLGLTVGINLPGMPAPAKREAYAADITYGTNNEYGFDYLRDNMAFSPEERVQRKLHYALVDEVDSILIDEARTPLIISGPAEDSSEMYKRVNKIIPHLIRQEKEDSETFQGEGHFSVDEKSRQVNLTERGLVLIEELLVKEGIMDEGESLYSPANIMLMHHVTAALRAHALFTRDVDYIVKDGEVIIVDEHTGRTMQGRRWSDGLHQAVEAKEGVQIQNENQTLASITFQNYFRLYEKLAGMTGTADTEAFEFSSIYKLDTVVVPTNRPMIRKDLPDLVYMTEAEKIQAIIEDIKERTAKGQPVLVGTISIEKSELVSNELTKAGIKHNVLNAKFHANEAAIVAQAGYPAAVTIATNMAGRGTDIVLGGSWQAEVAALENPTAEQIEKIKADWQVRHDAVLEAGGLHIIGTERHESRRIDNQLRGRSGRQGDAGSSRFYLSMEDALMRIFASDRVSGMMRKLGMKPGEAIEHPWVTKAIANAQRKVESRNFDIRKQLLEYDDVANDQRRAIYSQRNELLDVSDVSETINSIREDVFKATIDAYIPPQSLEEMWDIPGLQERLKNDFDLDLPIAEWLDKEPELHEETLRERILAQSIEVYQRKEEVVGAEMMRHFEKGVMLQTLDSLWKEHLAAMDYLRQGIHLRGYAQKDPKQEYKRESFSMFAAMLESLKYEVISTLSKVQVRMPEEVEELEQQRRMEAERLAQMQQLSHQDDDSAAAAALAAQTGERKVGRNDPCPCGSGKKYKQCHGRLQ

| SMILES | Percent Effect [1] [%] | Percent Effect [2] [%] | Percent Effect [3] [%] | Percent Effect [4] [%] | Percent Effect [5] [%] | Percent Effect [6] [%] | Percent Effect [7] [%] | Percent Effect [8] [%] | Percent Effect [9] [%] | Percent Effect [10] [%] | Percent Effect [11] [%] |
| --- | --- | --- | --- | --- | --- | --- | --- | --- | --- | --- | --- |
| Cc1cnn(CCNCc2nc(Cc3ccccc3)no2)c1 | -0.787 | 0 | -3.33 | -0.739 | -1.32 | 5.75 | 5.51 | 13.2 | 5.39 | 7.32 | 2.72 |
| CN(C)C(=O)N[C@@H]1CN(Cc2ccc3c(c2)OCO3)[C@@H]2CCCO[C@@H]21 | -4.35 | 5.33 | 4.23 | 8.52 | -0.386 | -58.6 | 14.5 | 1.11 | 7.29 | 17.5 | -5.44 |
| O=C(Nc1cccnc1)[C@H]1C[C@@H]2CN(C(=O)NC3CCCC3)C[C@H]1O2 | -0.299 | 13.5 | 5.36 | -10.3 | -6.94 | 6.69 | 24.5 | -1.23 | 0 | 15.4 | -0.793 |
| CC(=O)NCC(=O)N1CCN(CC2CC2)c2ncccc2C1 | -4.55 | 8 | 8.23 | 6.27 | -0.394 | -0.233 | 11 | 0.904 | 9.57 | 16.7 | -2.61 |
| O=c1cc2c(nn1CN1CCOCC1)CCC2 | -2.09 | 14.7 | -2.08 | -0.0396 | -0.786 | -6.87 | 11.3 | 14.3 | 6.35 | 15.4 | -8.17 |
| CN(CCC(F)(F)F)C(=O)[C@H]1CSCN1C(=O)OC(C)(C)C | -4.76 | 0 | 3.13 | 1.23 | 8.03 | 0 | 1.77 | -11.9 | 1.07 | 2.5 | -1.07 |
| COCC(O)CNC(=O)c1cnc(-c2ccccc2)nc1O (configuration not stated) | 2.38 | 8.11 | -5.21 | 5.6 | 3.28 | -0.476 | 8.97 | 13.5 | 8.99 | 19.5 | -0.825 |
| COC(=O)CCC(=O)N1CCc2[nH]nc(-c3ccc(F)c(F)c3)c2C1 | -3.6 | 0 | 8.72 | -7.28 | -3.81 | 1.24 | -3.35 | 9.05 | 2.15 | 8.64 | -0.244 |
| CC(C)N1CCC(Cc2cc(-c3ccccc3C(=O)O)ncn2)CC1 | -1.66 | 52.7 | 4.35 | -7.29 | -0.988 | 2.09 | 5.3 | 17.4 | 4.3 | 6.49 | -7.12 |
| Cc1cnc(Nc2nccnc2C2CCN(C)CC2)s1 | 3.01 | 13.3 | 9.68 | -6.36 | -4.92 | 0.699 | 5.2 | 10.5 | 7.45 | 8.97 | -6.78 |
| CCCn1nccc1C(=O)N1CCCN(CCCc2ccccc2)CC1 | -5.36 | 11 | -4.71 | 8.5 | 7.14 | -4.79 | 16.2 | 4.05 | 7.29 | 8.64 | -1.42 |
| Cc1cc(=O)[nH]c(SCC(=O)N(C)CC2Cc3ccccc3CN2C)n1 (configuration not stated) | -6.85 | 5.41 | -2.17 | -6.16 | -0.489 | -0.744 | 5.75 | -12.2 | 6.45 | 8.64 | -4.63 |
| CN(C)CCN1C[C@@H]2CN(C(=O)c3ccsc3)C[C@@H]2C1=O | -7.36 | 5.2 | 0.643 | 5.55 | -3.25 | 0 | 5.66 | 20.3 | 0 | 1.24 | 1.29 |
| O=C(CN1CCNCC1)N1CC[C@@H](c2ccc3ccccc3c2)[C@H](O)C1 | -0.963 | 8 | -4.87 | 12.2 | 0.876 | 2.08 | 14.7 | 10.1 | 7.1 | 13.6 | -3.45 |
| O=C(NC1CC1)[C@H]1C[C@@H]2CCN(CCc3ccccc3)C[C@H]2O1 | 2.18 | 10.7 | 9.4 | -8.83 | -7.28 | 2.56 | 4.85 | 4.51 | 1.06 | 11.5 | -2.58 |
| CS(=O)(=O)NCc1cnc2n1CCN(Cc1ccsc1)CC2 | 1.5 | 21.9 | -6.69 | 5.11 | -5.16 | -18 | 14.6 | 18.3 | 8.33 | 3.7 | 0.00549 |
| O=C(Cc1ccccc1)N1CCC2(CC(=O)N(c3cccc(F)c3)C2)C1 (configuration not stated) | -5.5 | 2.7 | -5.09 | -3.6 | -1.86 | 1.74 | 6.09 | -6.6 | 3.23 | 3.7 | 2.85 |
| Cn1cc(CN2CCCC3(CCN(Cc4cccnc4)C3=O)C2)cn1 (configuration not stated) | -0.768 | 21.6 | -0.596 | -4.91 | 3.81 | 7.33 | 14 | -9.12 | 1.08 | 12.8 | 1.58 |
| CN1CCC(NC(=O)NCCNc2ccccn2)CC1 | -2.67 | 16.2 | -6.97 | 16.2 | 4.92 | 3.14 | 16.5 | 5.52 | 3.96 | 15.8 | -6.11 |
| CSCc1cccc(S(=O)(=O)NCCCn2ccnc2)c1 | -5.68 | -23.4 | -1.48 | 6.2 | 1.67 | -6.9 | 2.16 | 2.79 | 7.53 | 21 | -1.53 |
| CCOC(=O)[C@]12CCCN(Cc3nccs3)C[C@H]1CN(C(C)=O)C2 | -1.26 | 5.2 | -1.96 | -4.79 | -9.17 | -0.645 | 15.7 | 7.39 | 0 | 6.41 | -6.7 |
| Cc1cc(CC(=O)NCc2ccnc(OCC(F)(F)F)c2)no1 | -9.52 | -5.26 | 3.73 | -4.53 | -6.2 | -0.766 | 2.84 | 30.8 | 0.49 | 0 | -5.08 |
